Assay results as given in PubChem BioAssay (EPA / NIEHS).
Values joined by “and” are separate entries in the source; they are usually repeats but may differ in a detail not shown here. Equal values may be shown once. Inconclusive results are not listed. Active and inactive are the calls of the source. Rule for the calls, unless noted: active = hit-call score of the fitted dose curve at least 0.9, where 1 is the maximum; inactive = score below 0.9.

Assays:
[1] = BSK_IMphg_SRB: Viability Assessment in the BioMAP Diversity Plus: IMphg Assay (AID 2284292); details: primary human endothelial cells with macrophages;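 note: measured one day after compound addition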
How it was run: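 SRB viability endpoint: cultures of human endothelial cells plus macrophages fixed with 10% TCA, stained with 0.1% SRB, read at 560 nm 24 h post-dosing. Only gain-of-signal fitted, relative to DMSO.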

[2] = read-out: Macrophage colony-stimulating factor (MCSF), CSF1 (gene 1435); test: BSK_IMphg_MCSF: BioMAP Diversity Plus: IMphg Assay for Macrophage colony-stimulating factor (MCSF) Biomarker Activity (AID 2284293); details: primary human endothelial cells with macrophages
How it was run: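 M-CSF was measured by ELISA in human venular endothelial cell/macrophage co-cultures dosed for 24 hours. Sulforhodamine B staining of parallel cultures assessed cytotoxicity; data fitted against DMSO baseline.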

[3] = read-out: Interleukin-10 (IL10), IL10 (gene 3586); test: BSK_IMphg_IL10: BioMAP Diversity Plus: IMphg Assay for Interleukin-10 (IL10) Biomarker Activity (AID 2284294); details: primary human endothelial cells with macrophages
How it was run: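 IL-10 read by ELISA after 24 h chemical exposure of primary human venular endothelial cell/macrophage cocultures, with DMSO as baseline. Parallel SRB staining (560 nm) gauged overt cytotoxicity.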

[4] = BSK_IMphg_SRB.Mphg: Macrophage Viability Assessment in the BioMAP Diversity Plus: IMphg Assay (AID 2284295); details: primary human endothelial cells with macrophages
How it was run: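 Cytotoxicity read-out: parallel cultures fixed with 10% TCA, stained with 0.1% sulforhodamine B, read at 560 nm. System combines venular endothelium and macrophages; sampled 24 h post-dosing, fitted positively relative to DMSO control.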

[5] = tested on: TTR (gene 7276); test: CCTE_GLTED_hTTR_0.5uM: CCTE's human Transthyretin (hTTR) Inhibition Assay, with 0.5uM TTR, Great Lakes Toxicology and Ecology Division (GLTED) Lab (AID 2284320)
How it was run: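 Probe (ANSA) displacement from 0.5 uM human transthyretin was followed by fluorescence (ex 380, em 475) after a 2 h incubation with chemical. Activity was scored as signal loss and fitted positively relative to DMSO.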

[6] = CCTE_Padilla_ZF_Score.Craniofacial: CCTE's 144 Hour Post-fertilization zebrafish Assay Score for Craniofacial Malformation, Padilla Lab (AID 2284405)
How it was run: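 Craniofacial defects were scored at 6 dpf by two blinded observers using stereomicroscopy. Exposure of wild-type embryos began at 6–8 hpf in sealed wells of 10% Hanks' solution at 26C, with chemical removed by rinsing at 5 dpf.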

[7] = CCTE_Padilla_ZF_Score.Edema: CCTE's 144 Hour Post-fertilization zebrafish Assay Score for Edema Malformation, Padilla Lab (AID 2284406)
How it was run: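 Edema scored at 6 dpf by two blinded observers under a stereo microscope, in single outbred wild-type larvae exposed from 6-8 hpf in sealed wells (Hanks', 26C, 14:10 h light) and chemical-free after a 5 dpf rinse.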

[8] = CCTE_Padilla_ZF_Score.Spine: CCTE's 144 Hour Post-fertilization zebrafish Assay Score for Spine Malformation, Padilla Lab (AID 2284407)
How it was run: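 Spine malformation scored at 6 dpf by two independent blinded observers under stereomicroscope, after static sealed exposure from 6–8 hpf at 26C in Hanks' solution with rinse on 5 dpf. Positive-direction fit against DMSO control.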

[9] = CCTE_Padilla_ZF_Score.Swim_bladder: CCTE's 144 Hour Post-fertilization zebrafish Assay Score for Swim Bladder Malformation, Padilla Lab (AID 2284408)
How it was run: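 Swim bladder inflation scored at 6 dpf by two blinded observers under a stereo microscope. Exposure ran from 6–8 hpf in sealed wells of 10% Hanks' at 26C, with rinsing at 5 dpf; DMSO served as baseline.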

[10] = CCTE_Padilla_ZF_Score.Position: CCTE's 144 Hour Post-fertilization zebrafish Assay Score for Position, Padilla Lab (AID 2284409)
How it was run: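 Wild-type zebrafish embryos (with chorions) exposed singly from 6–8 hpf in sealed wells of Hanks' solution at 26C, rinsed at 5 dpf. At 6 dpf, blinded assessors scored abnormal water-column position by brightfield stereomicroscopy, relative to DMSO.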

[11] = CCTE_Padilla_ZF_Score.Living: CCTE's 144 Hour Post-fertilization zebrafish Assay Score for Viability, Padilla Lab (AID 2284410);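 note: larval death at 6 dpf judged by absent heartbeat or coagulation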
How it was run: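 Mortality at 6 dpf, judged as absent heartbeat or coagulation by two blinded observers, after sealed static exposure beginning at 6–8 hpf at 26C. Larvae were rinsed free of chemical at 5 dpf, and activity was fitted relative to DMSO.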

[12] = CCTE_Padilla_ZF_Score.General: CCTE's 144 Hour Post-fertilization zebrafish Assay Score for General Malformation, Padilla Lab (AID 2284411)
How it was run: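 Malformation, death and hatching were scored at 6 dpf by two blinded observers under a stereo microscope. Embryos were dosed singly from 6-8 hpf in sealed plates of 10% Hanks' at 26C and rinsed on 5 dpf; DMSO baseline.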

[13] = CCTE_Padilla_ZF_Score.Tail: CCTE's 144 Hour Post-fertilization zebrafish Assay Score for Tail Malformation, Padilla Lab (AID 2284414)
How it was run: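 Tail malformations were scored at 6 dpf by two blinded assessors under a stereo microscope. Chorionated embryos had been exposed from 6-8 hpf in sealed wells of 10% Hanks' at 26 C, then rinsed free of chemical at 5 dpf.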

[14] = CCTE_Padilla_ZF_Score.Blood_pooling: CCTE's 144 Hour Post-fertilization zebrafish Assay Score for Blood Pooling, Padilla Lab (AID 2284415)
How it was run: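 Blood pooling was scored at 6 dpf under a stereo microscope by two blinded assessors, fitted upward against DMSO. Single embryos were dosed at 6–8 hpf in 10% Hanks', kept sealed at 26C (14:10 h cycle) and rinsed at 5 dpf.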

[15] = CCTE_Padilla_ZF_Score.Any: CCTE's 144 Hour Post-fertilization zebrafish Assay Score for Any Mortality or Malformation, Padilla Lab (AID 2284416)
How it was run: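 Wild-type zebrafish embryos with chorions, one per well in 10% Hanks' from 6–8 hpf, dosed in sealed plates at 26 C, 14:10 h light:dark; rinsed at 5 dpf; blinded scoring at 6 dpf for death or malformation, versus DMSO.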

[16] = TAMU_PeakParms_SingleDonor1434_Chronotropy: Texas A&M University (TAMU) 1.5-hr Human Induced Pluripotent Stem Cell (iPSC)-derived Cardiomyocytes Calcium (Ca+2) Flux Assay for Cardiotoxicity: Chronotropy (changes in peak frequency) (AID 2284217); details: actives raise or lower the signal
How it was run: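 Using fluorescent Ca2+ flux, average beats per second are measured in human iPSC-derived cardiomyocytes treated 90 min (0.5% DMSO vehicle, 0.2–100 uM). Non-beating data points are removed; activity is modeled in both directions relative to DMSO controls.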

[17] = TAMU_PeakParms_SingleDonor1434_QT: Texas A&M University (TAMU) 1.5-hr Human Induced Pluripotent Stem Cell (iPSC)-derived Cardiomyocytes Calcium (Ca+2) Flux Assay for Cardiotoxicity: QT (decay-rise ratio) (AID 2284235; active = hit-call score of the fitted dose curve at least 0.9, where 1 is the maximum)
How it was run: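 Decay/rise ratio of calcium-flux fluorescence scored after 90 min exposure (37C) of donor 1434 iPSC cardiomyocytes to 0.2–100 uM (0.5% DMSO). Beat-cessation and severe-notch points removed; POD is EC05, a 5% rise over DMSO.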

[18] = TAMU_PeakParms_SingleDonor1434_Asystole: Texas A&M University (TAMU) 1.5-hr Human Induced Pluripotent Stem Cell (iPSC)-derived Cardiomyocytes Calcium (Ca+2) Flux Assay for Cardiotoxicity: Asystole (quiescence of beating) (AID 2284328; active = hit-call score of the fitted dose curve at least 0.9, where 1 is the maximum)
How it was run: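 Human iPSC-derived cardiomyocytes (donor 1434) were exposed to 0.2, 1, 10 and 100 uM compound in 0.5% DMSO for 90 min at 37C. Ca2+-dye fluorescence gave average peak frequency; POD is EC95, a 95% beat-rate drop versus DMSO.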

[19] = target: D(1A) dopamine receptor (Homo sapiens) (UniProt P21728); test: NVS_GPCR_hDRD1: NovaScreen (NVS) G Protein-Coupled Receptor Assay for human Dopamine Receptor D1 (DRD1) (AID 2283269; active = hit-call score of the fitted dose curve at least 0.9, where 1 is the maximum)
Sequence of D(1A) dopamine receptor (Homo sapiens) (P21728 whole entry, looked up): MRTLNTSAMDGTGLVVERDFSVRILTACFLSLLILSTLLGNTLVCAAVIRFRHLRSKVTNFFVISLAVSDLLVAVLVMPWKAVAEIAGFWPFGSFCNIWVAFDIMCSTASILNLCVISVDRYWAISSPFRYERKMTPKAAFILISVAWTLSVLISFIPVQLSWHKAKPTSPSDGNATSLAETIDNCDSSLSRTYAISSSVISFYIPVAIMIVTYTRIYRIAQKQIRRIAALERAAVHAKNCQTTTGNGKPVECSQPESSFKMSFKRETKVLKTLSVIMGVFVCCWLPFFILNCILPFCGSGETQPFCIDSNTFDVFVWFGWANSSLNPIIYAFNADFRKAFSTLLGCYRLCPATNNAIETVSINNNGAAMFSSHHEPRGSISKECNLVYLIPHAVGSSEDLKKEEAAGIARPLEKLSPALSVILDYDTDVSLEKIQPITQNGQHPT
How it was run: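 Extracted HEK293 DRD1 is incubated 1 h with compound and a tritiated or iodinated radioligand, then filtered and counted. Screening runs 25 uM in duplicate with on-plate positive and negative controls.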

[20] = target: Peroxisome proliferator-activated receptor gamma (Homo sapiens) (UniProt P37231); test: NVS_NR_hPPARg: NovaScreen (NVS) Nuclear Receptor Binding Assay for human Peroxisome Proliferator-activated Receptor gamma (PPARg) (AID 2283370; active = hit-call score of the fitted dose curve at least 0.9, where 1 is the maximum)
Sequence of Peroxisome proliferator-activated receptor gamma (Homo sapiens) (P37231 whole entry, looked up): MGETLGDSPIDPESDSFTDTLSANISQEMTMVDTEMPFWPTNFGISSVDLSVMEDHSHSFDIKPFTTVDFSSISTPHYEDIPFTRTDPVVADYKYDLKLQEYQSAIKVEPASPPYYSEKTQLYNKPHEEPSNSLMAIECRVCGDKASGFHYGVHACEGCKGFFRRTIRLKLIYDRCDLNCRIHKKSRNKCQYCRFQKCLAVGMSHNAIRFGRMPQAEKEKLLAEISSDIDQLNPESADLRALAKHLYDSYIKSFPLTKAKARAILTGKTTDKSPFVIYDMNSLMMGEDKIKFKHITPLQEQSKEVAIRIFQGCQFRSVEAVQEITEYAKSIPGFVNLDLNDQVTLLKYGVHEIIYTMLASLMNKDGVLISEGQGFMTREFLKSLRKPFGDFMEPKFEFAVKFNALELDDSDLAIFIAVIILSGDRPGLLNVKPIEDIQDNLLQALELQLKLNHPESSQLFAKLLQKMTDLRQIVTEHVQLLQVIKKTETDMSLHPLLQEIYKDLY
How it was run: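 Cell-free fluorescence polarization binding to human PPARg protein, read 2 h after dosing. Primary screen in duplicate at 25 uM, actives followed in concentration series; loss of signal relative to DMSO scored.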

Measured: AC50

OC(C(F)(F)F)(C(F)(F)F)C(O)(C(F)(F)F)C(F)(F)F
inactive: [8] | [10] | [13] | [14]
active: [1] 34.1 µM and 34.8 µM | [2] 20 µM and 8.19 µM | [3] 23.6 µM and 21.1 µM | [4] 41.5 µM and 37.7 µM | [5] 11 µM | [6] 2.57 µM | [7] 2.66 µM | [9] 2.66 µM | [11] 11.8 µM | [12] 1.18 µM | [15] 2.21 µM

Nc1nc(N)c2nc(-c3ccccc3)c(N)nc2n1
inactive: [16] | [17] | [18]

CC(=[OH+])/C=C(/C)[O-].CC(=[OH+])/C=C(/C)[O-].CC(=[OH+])/C=C(/C)[O-].[Fe]
inactive: [19]

F[B-](F)(F)F
inactive: [20]
